This note sets out measurements from PubChem BioAssay (NCI).

SMILES strings stand for the structures. Compounds without any hit were thinned out: in the full panel of roughly 83,000, 20% have a hit.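 A percent growth of 40 corresponds to 60% growth inhibition; 0 means no net growth; -100 means all cells died. Active threshold: below 10.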 A number with no mark means an inactive call. Activity calls are given as the source filed them.

The assay relates to HL-60(TB) leukemia. The experiment in a line: NCI-60 one-dose screen, 48 h (100 = growth as untreated, 0 = no growth, -100 = all killed). To be noted: 10 µM unless noted.
In the case of `CCNNC(=O)[C@@H]1[C@H](c2cc(OC)c(OC)c(OC)c2)c2cc3c(cc2[C@H](O)[C@H]1CO)OCO3`, the growth is -24.1% (active).

In the case of `OC(c1ccccc1)C(NCc1ccccc1)c1ccccc1` (centres undefined), the growth was 98.4%.

Turning to `COC(=O)CCC1=C(CC(=O)OC)C(C)=N/C1=C\c1[nH]c(-c2ccc[nH]2)cc1OC`, the growth was 44.2%.

With `CCCOC(=O)c1nc(N(CC2CCCCC2)C(=O)NC)sc1/N=C/c1ccccc1`, the growth is -9.46% (active).
